Rows were chosen to be rich in hits. Some 18% of all compounds tested hit in one or more screens of this group.
IL1B secr inh: inhibitors of inflammasome signaling (IL-1 beta secretion). AID 743279. 360,000 compounds, 4.7% hits. THP-1 LPS/ATP IL-1B secretion, AlphaLISA, 16 h; active compounds read low. activity change, % at 57.5 µM; in the data active = activity change below about -50%; inconclusive = mostly about -30% to -49%
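Secreted IL-1B measured by AlphaLISA bead assay after 16 h compound exposure of THP-1 cells; compounds (final up to 57.5 uM) added 1 h before LPS (250 ng/mL) and ATP (1.25 mM) stimulation; lower signal means less secretion.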
TDP1 cell CPT: DT40-hTDP1 cell growth loss with CPT; chicken DT40 Tdp1-/-;hTDP1 cells + 20 nM CPT, ATP luminescence, 48 h; Potency, µM (highest dose often 46.2 µM), without a hit: at the top dose activity change, negative = growth inhibition, most hits filed as inhibitors; 420,000 compounds, 12% hits; AID 686979; also: potency is read from the fitted curve at half-maximal effect; nearly all actives have a fitted effect of over 55% in size
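Cell growth measured by CellTiter-Glo luminescence after a minimum 48 h, 37 C compound exposure with 20 nM CPT in Tdp1-knockout DT40 cells stably expressing hTDP1, seeded 400/well; qHTS titration format.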
DT40 TDP1 no CPT: qHTS for Inhibitors of human tyrosyl-DNA phosphodiesterase 1 (TDP1): qHTS in cells in absence of CPT | 420,000 compounds, 15% hits | AID 686978, 2013 | Potency, µM (titrated, usually from 46.2 µM), without a hit: top-dose activity change, negative = growth inhibition, usual class: inhibitors | DT40 Tdp1-/- hTDP1 cells, no CPT, ATP luminescence, 48 h; also: potency is read from the fitted curve at half-maximal effect; nearly all actives have a fitted effect of over 55% in size
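Chicken DT40 Tdp1-/- cells stably complemented with human TDP1 were seeded at 400 cells/well with DMSO in place of 20 nM camptothecin. After compound pinning, cells grew at least 48 hr at 37 °C; viability read by CellTiter-Glo luminescence.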
CtBP-E1A blk: blocks the CtBP interaction with E1A. AlphaScreen GST-E1A/His-CtBP binding, 1536-well; active compounds read low. activity change, % (no concentration beside the values). 340,000 compounds, 0.49% hits; in the data active = activity change below about -65%; inconclusive = mostly about -30% to -63%
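Protein mix (5X: 125 nM each GST-E1A, His-CtBP) was incubated with pinned compound 2 h at 37 deg C in dark, in 50 mM Tris pH 8.0 buffer with 300 mM NaCl. Glutathione donor and nickel acceptor beads followed; AlphaScreen signal read after 1 h.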
Six1-Eya2 inh: blocks human Six1 binding to Eya2 | Q15475+O00167 | AlphaScreen GST-Six1/His-Eya2 binding, biochemical; active compounds read low | activity change, % (test concentration not listed) | 360,000 compounds, 0.56% hits | AID 651725; in the data active = activity change below about -65%; inconclusive = mostly about -30% to -63%
Target sequence (O00167 whole entry, looked up): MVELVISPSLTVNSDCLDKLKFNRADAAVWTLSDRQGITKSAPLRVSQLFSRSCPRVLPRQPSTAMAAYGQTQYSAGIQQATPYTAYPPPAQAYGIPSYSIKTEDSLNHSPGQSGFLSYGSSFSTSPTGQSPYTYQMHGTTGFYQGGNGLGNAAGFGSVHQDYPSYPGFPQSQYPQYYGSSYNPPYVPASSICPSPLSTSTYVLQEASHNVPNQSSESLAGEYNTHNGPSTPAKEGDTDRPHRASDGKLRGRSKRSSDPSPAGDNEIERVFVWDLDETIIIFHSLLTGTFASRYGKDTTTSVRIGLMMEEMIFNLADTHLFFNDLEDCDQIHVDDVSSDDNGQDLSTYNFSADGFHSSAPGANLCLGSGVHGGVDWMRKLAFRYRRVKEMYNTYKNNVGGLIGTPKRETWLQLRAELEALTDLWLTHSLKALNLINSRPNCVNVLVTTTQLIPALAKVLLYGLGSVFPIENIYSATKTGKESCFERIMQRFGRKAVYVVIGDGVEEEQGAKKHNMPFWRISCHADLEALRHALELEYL
Target sequence (Q15475 whole entry, looked up): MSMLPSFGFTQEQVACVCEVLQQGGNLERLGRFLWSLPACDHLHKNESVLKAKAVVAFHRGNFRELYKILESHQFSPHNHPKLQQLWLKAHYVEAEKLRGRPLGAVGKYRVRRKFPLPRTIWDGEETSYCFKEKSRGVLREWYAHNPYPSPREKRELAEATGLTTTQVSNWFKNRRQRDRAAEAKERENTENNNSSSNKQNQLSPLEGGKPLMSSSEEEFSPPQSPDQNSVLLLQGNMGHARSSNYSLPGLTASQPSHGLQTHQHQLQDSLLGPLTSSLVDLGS
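AlphaScreen luminescence read after one hour at 37 °C in darkness. Pin-transferred compounds met GST-Six1 and His-Eya2 protein (5X stock 250 nM/500 nM) plus glutathione donor and Ni-chelate acceptor beads (5X, 50 ug/mL).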
TDP1 block: TDP1 (human) enzyme inhibition; Q9NUW8; recombinant TDP1, AlphaScreen DNA substrate cleavage; Potency, µM (top dose mostly 130 µM), without a hit: at the highest dose activity change, negative = inhibition, hits mostly inhibitors; 350,000 compounds, 0.28% hits; also: potency is read from the fitted curve at half-maximal effect; nearly all actives have a fitted effect of over 40% in size
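Compounds were preincubated with Tdp1 (1 nM final) for 15 min at room temperature before substrate (15 nM final) started a 5 min reaction; beads (10 ug/ml final) were then added for 10 min before AlphaScreen detection.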
Numbers without * were called inactive; ? = inconclusive; · = not tested or not shown; [ ] = dose if it differs, or a comment. Unless noted, calls follow the shape of the dose curve; as a rule, active = well fitted curve in the direction sought with a large enough effect; inconclusive = small, poorly fitted or top-dose-only effect, or another doubt; inactive = no such curve, though single readings can be large; an effect the other way counts as inactive or inconclusive. % is scaled to controls: 0 for no effect and ±100 for the full control effect.

SMILES	IL1B secr inh	TDP1 cell CPT	DT40 TDP1 no CPT	CtBP-E1A blk	Six1-Eya2 inh	TDP1 block
C=CCc1cc(Cl)ccc1OCCCNC(C)CC (centres undefined)	0	16µM*	15µM*	0	12	-1%
Cc1ccc(N2CC(c3nc4ccccc4n3C)CC2=O)cc1C (centres undefined)	-2	-18%	?	2	-3	2%
CCN(CC)C(=O)C1=C(C)N(Cc2ccc(C(C)(C)C)cc2)C(=O)C(CC(=O)NCCN2CCOCC2)C1 (centres undefined)	-25	-25%	-26%	-29	-2	·
Cn1c(=O)c2c(SCC(=O)N3CCN(c4ccccc4)CC3)nc(C3CC3)nc2n(C)c1=O	0	13µM*	7.3µM*	5	5	·
O=C(c1ccc(O)cc1)c1ccc(C(=O)c2ccc(O)cc2)cc1	0	-28%	?	-2	-4	3%
CCOc1cc(C(=O)Nc2cc(C)ccn2)cc(OCC)c1OCC	-2	18µM*	?	5	-1	2%
CC(C)CNC(=O)c1cccc(NC(=O)c2ccccc2-c2ccccc2C(=O)O)c1	14	-6%	19%	6	1	·
COc1ccc(OCC(=O)Nc2ccc(N3CCOCC3)c(Cl)c2)cc1	-18	-20%	-2%	-2	-3	-5%
O=C(Nc1ccc(Oc2cccc(C(F)(F)F)c2)nc1)c1ccco1	-13	-16%	12µM*	14	5	0%
Cc1cc(N2CCN(S(=O)(=O)c3ccc(Br)cc3)CC2)n2ncnc2n1	-4	-14%	-22%	0	-1	0%
O=C(Nc1c(C(=O)N2CCOCC2)cnn1-c1ccccc1)c1cccc(F)c1	-6	-14%	-24%	9	3	4%
COc1ccc(-c2cc(C(=O)Nc3ccc(NC(C)=O)cc3)[nH]n2)c(C)c1	-22	?	-19%	5	2	·
N#Cc1ccc(-c2cccs2)nc1SCC(=O)Nc1cccc(C(F)(F)F)c1	·	?	21µM*	·	·	8%
O=C(NCCC1CCCCN1S(=O)(=O)c1ccccc1)C(=O)Nc1ccc(F)cc1F (centres undefined)	?	18µM*	18µM*	4	5	0%
O=C(Nc1nc(-c2ccco2)c(-c2ccco2)s1)C1CC(=O)N(c2ccc3c(c2)OCCO3)C1 (centres undefined)	-21	16µM*	?	-7	?	?
Nc1ncnc2c1CN(Cc1ccccc1)CC2	10	-3%	-3%	7	4	·
Cc1ccc(S(=O)(=O)N2CCC(C(=O)Nc3ccccc3N3CCCC3)CC2)cc1C	-2	-21%	?	-16	-10	0%
Cc1ccc(NC(/C=C/N(C)C)=C/C(=O)C(F)(F)F)c(C)c1	7	16µM*	16µM*	-4	-6	4%
COc1cccc(C2c3c(-c4ccccc4O)n[nH]c3C(=O)N2Cc2ccco2)c1 (centres undefined)	0	?	?	-4	-14	·
O=C(Nc1cccnc1)c1ccc(N2CCOCC2)c([N+](=O)[O-])c1	-24	-19%	-13%	-5	-7	·
CCN1CCN(C(=O)c2cc(COc3ccc(C(C)=O)cc3OC)on2)CC1	12	3%	-3%	6	-2	3%
NNc1nc2c(-c3ccc(F)cc3)nnn2c2ccccc12	-11	10µM*	12µM*	0	-1	0%
CC(=O)Nc1cccc(-c2ccnc3c2CC(C(=O)NCC2CCOCC2)O3)c1 (centres undefined)	0	2.6µM*	2.3µM*	1	-6	·
Cc1ccccc1N=C(c1ccccc1)C1C(=O)c2ccccc2C1=O	-19	10µM*	10µM*	-14	?	·
Cc1cc2nc3c(=O)n(CCc4ccccc4)c(=O)[nH]c3nc2cc1N	?	-22%	21µM*	-8	-29	0%
SMILES	IL1B secr inh	TDP1 cell CPT	DT40 TDP1 no CPT	CtBP-E1A blk	Six1-Eya2 inh	TDP1 block
CC1Cc2ccccc2N1C(=O)CNc1cccc(S(=O)(=O)N2CCCC2)c1 (centres undefined)	0	15µM*	21µM*	-8	-9	1%
CCOC(=O)c1c(N)sc2c1CCN(Cc1ccccc1)C2	·	?	15µM*	·	·	9%
Cc1nn(-c2ccccn2)c2nc(-c3cccs3)cc(C(=O)NCc3ccco3)c12	0	23µM*	23µM*	-17	-8	9%
Nc1ccc2c(c1)C(=O)c1ccc(Br)cc1-2	-12	-7%	9%	?	?	·
CCn1c(N)c(C(=O)Nc2ccccc2C(=O)OC)sc1=S	34	?	16µM*	-13	?	8%
COc1cc(CN2CCOc3ccc(CN4CCC(O)(c5cccnc5)CC4)cc3C2)ccc1F	·	7%[9.04 µM]	?	·	·	·
CCN(C(=O)c1ccc2c(Cl)c3c(nc2c1)CCC3)c1ccc(C)c(C)c1	-81*	21µM*	21µM*	-11	-11	0%
Cc1ccsc1C(=O)OCC(=O)NC1CCCC(C)C1C (centres undefined)	0	-15%	-22%	0	0	-1%
Cc1ccccc1N(C(=O)Cc1c[nH]c2ccccc12)C(C(=O)NC1CCCCC1)c1ccco1 (centres undefined)	-4	21µM*	9.2µM*	7	4	-2%
CN(CC(=O)Nc1ccc(Cl)c(C(F)(F)F)c1)C(=O)c1ccc2c(c1)NC(=O)CS2	-24	?	23µM*	-14	-3	0%
O=C(OCCOc1ccc(Br)cc1)c1ccc(Cl)nc1	19	3%	2%	·	25	2%
Cc1csc2ncnc(N3CCN(C(=O)Nc4ccc(OC(F)(F)F)cc4)CC3)c12	-71*	10µM*	5.8µM*	·	-2	4%
O=[N+]([O-])c1ccc(NC2CCN(Cc3ccccc3)CC2)c([N+](=O)[O-])c1	-3	?	21µM*	·	?	8%
COC(=O)c1cc(S(=O)(=O)NCCc2cccc(C)c2)cn1C	-11	9%	-20%	-17	5	-8%
Cc1nn2c(=O)cc(COC(=O)c3cccc(NC(=O)c4ccc(C(C)(C)C)cc4)c3)nc2s1	·	4%	0%	·	·	6%
COc1cc(-c2noc(CCC(=O)Nc3cc(C)ccc3C)n2)cc(OC)c1OC	·	18µM*	12µM*	·	·	4%
CC(=O)CSc1nnc(NC(=O)CCc2ccccc2)s1	5	?	-7%	2	-2	7%
CC(=O)c1ccc(NC(=O)C(C)Oc2ccc(N(C)S(=O)(=O)c3ccc(C)cc3)cc2)cc1 (centres undefined)	-18	?	?	-5	-1	-2%
